Measurements: PubChem BioAssay (NCATS)
Inconclusive results are not listed. Calls of active or inactive are those of the source. The call rests on the fitted dose curve; in most records, active means well fitted cell-killing curve with a large enough effect; inconclusive means small, poorly fitted or top-dose-only effect, or effect the other way; inactive means flat fitted curve, though single readings scatter.

How the values were obtained:
Experiment in all cases: Primary qHTS to identify gynecologic anti-cancer compounds using libraries of approved drugs and bioactive compounds (AID 1345084); further: nearly all actives have a fitted effect of over 55% in size
Details in all cases: Gynecologic cancer cell panel viability, ATPlite luminescence, 48 h; series mostly up to 57.5 µM
OV90 = system: OV90
In short: (§1)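 Cells, 1,000 per well, were allowed to settle for 16 h at 37 C before compound addition. Five concentrations were tested for 48 h, and viability was read by ATPlite luminescence after 15 min at room temperature.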

PA-1 = system: PA-1
In short: as §1

SKOV3 = system: SKOV3
In short: as §1

Tov-21-G = system: Tov-21-G
In short: as §1

Tov112D = system: Tov112D
In short: as §1

Measured: Potency

CC(C)c1cccc(C(C)C)c1NC(=O)Nc1ccc(Sc2ccc([N+](=O)[O-])cc2)cc1
inactive: OV90 | PA-1 | SKOV3 | Tov-21-G | Tov112D

C[C@@H](NC(=O)C(=O)c1c[nH]c2ccc([N+](=O)[O-])cc12)c1ccccc1
inactive: OV90 | PA-1 | SKOV3 | Tov-21-G | Tov112D

CC(=O)OC[C@]12[C@H](OC(C)=O)[C@H](OC(=O)c3ccccc3)[C@@H]3[C@@H](OC(C)=O)[C@]1(OC3(C)C)[C@H](C)C[C@H](OC(C)=O)[C@@H]2OC(=O)c1ccccc1
inactive: OV90 | PA-1 | SKOV3 | Tov-21-G | Tov112D

CCCCCCCOc1cc2c(cc1/C(C)=C/c1ccc(C(=O)O)cc1)C(C)(C)CCS2(=O)=O
inactive: OV90 | PA-1 | SKOV3 | Tov-21-G | Tov112D

O=C(NCCCCN1CCN(c2cccc(Cl)c2Cl)CC1)c1cc2ccccc2s1
inactive: OV90 | PA-1 | SKOV3 | Tov-21-G | Tov112D

C=C1CC[C@@H](O)[C@]2(C)CC[C@H]3C(=C)C(=O)O[C@@H]3[C@@H]12
inactive: OV90 | PA-1 | SKOV3 | Tov-21-G | Tov112D

Cc1ccc(-c2ncc[nH]2)cc1NC(=O)c1ccc(OCc2ccccn2)cc1
inactive: OV90 | PA-1 | SKOV3 | Tov-21-G | Tov112D

COc1cc2c(cc1O)C1(Cc3ccc4c(c3C1O)OCO4)[N+](C)([O-])CC2 (stereo not given)
inactive: OV90 | PA-1 | SKOV3 | Tov-21-G | Tov112D

O=C(Nc1ccc(Cl)cc1)c1ccccc1NCc1ccncc1
inactive: OV90 | PA-1 | SKOV3 | Tov-21-G | Tov112D

COc1ccc(-c2csc(NC(=O)[C@H]3CCCCN3S(=O)(=O)c3ccc(C)cc3)n2)cc1
inactive: OV90 | PA-1 | SKOV3 | Tov-21-G | Tov112D

COc1cc2ncnc(Oc3ccc(CC(=O)Nc4cnn(C(C)C)c4)cc3)c2cc1OC
inactive: OV90 | PA-1 | SKOV3 | Tov-21-G | Tov112D

O=[N+]([O-])c1cn2c(n1)OC[C@@H](OCc1ccc(-c3ccc(OC(F)(F)F)cc3)nc1)C2
inactive: OV90 | PA-1 | SKOV3 | Tov-21-G | Tov112D

CN(C)S(=O)(=O)c1ccc(NC(=S)N2CCC(C(O)(c3ccccc3)c3ccccc3)CC2)cc1
inactive: OV90 | PA-1 | SKOV3 | Tov-21-G | Tov112D

CC[C@H]1OC(=O)[C@H](C)[C@@H](O[C@H]2C[C@@](C)(OC)[C@@H](O)[C@H](C)O2)[C@H](C)[C@@H](O[C@H]2O[C@H](C)C[C@H](N(C)C)[C@H]2O)[C@](C)(O)C[C@@H](C)C(=O)[C@H](C)[C@@H](O)[C@]1(C)O
inactive: OV90 | PA-1 | SKOV3 | Tov-21-G | Tov112D

COc1ccccc1OCCNCC(O)CCOc1cccc2[nH]c3ccccc3c12 (stereo not given)
inactive: OV90 | PA-1 | SKOV3 | Tov-21-G | Tov112D

COc1ccc2cc(-c3cc(-c4cc(Cl)cc(Cl)c4)nn3C(C)c3ccc(C(=O)NCCC(=O)O)cc3)ccc2c1 (stereo not given)
inactive: OV90 | PA-1 | SKOV3 | Tov-21-G | Tov112D

CC(=O)O[C@@H]1C2=C(O)C(=O)[C@](C)(OC(C)=O)C(=O)C2=CO[C@@]12O[C@@H](C)CC[C@H]2OC(C)=O
inactive: OV90 | PA-1 | SKOV3 | Tov-21-G | Tov112D

COc1ccccc1C(=O)Nc1cccc(NC(=O)c2cccc(C)c2)c1
inactive: OV90 | PA-1 | SKOV3 | Tov-21-G | Tov112D

CCC(=O)N1CCOc2c(cc(-c3ccc(OC)c(OC)c3)cc2OC[C@H]2CCCN(C)C2)C1
inactive: OV90 | PA-1 | SKOV3 | Tov-21-G | Tov112D

C=C1C(=O)OC2C1CCC1(C)C(O)CCC(=C)C21 (stereo not given)
inactive: OV90 | PA-1 | SKOV3 | Tov-21-G | Tov112D

COc1cc(O)cc(OC2OC(CO)C(O)C(O)C2O)c1 (stereo not given)
inactive: OV90 | PA-1 | SKOV3 | Tov-21-G | Tov112D

CC(C)=CCc1cc2c(cc1O)OC[C@H]1c3ccc(O)cc3O[C@@H]21
inactive: OV90 | PA-1 | SKOV3 | Tov-21-G | Tov112D

CCN(CC)C(=O)C(c1ccccc1)N1CCN(c2ccc(NC(=O)c3ccccc3-c3cccnc3)cc2F)CC1 (stereo not given)
inactive: OV90 | PA-1 | SKOV3 | Tov-21-G | Tov112D

C=C1CCC[C@]2(C)CC/C(=C(/CO)C(=O)OC)C[C@@H]12
inactive: OV90 | PA-1 | SKOV3 | Tov-21-G | Tov112D
